FMDV antiviral – High Throughput Screening for Foot and Mouth Disease Virus Antivirals. FMDV antiviral cell-based qHTS. Potency, µM (top dose mostly 57.9 µM), without a hit: at the top dose activity change, negative = inhibition, usual class: inhibitors. 410,000 compounds, 1.2% hits. AID 1159524, 2015; calls by dose curve; tested in HEK293T cells; further: read-out not given here; potency means the concentration at half of the fitted maximal effect; nearly all actives have a fitted effect of over 45% in size
VACV Venus inh – qHTS for Stage-Specific Inhibitors of Vaccinia Orthopoxvirus: Venus Reporter Primary qHTS; Vaccinia virus Venus reporter expression, fluorescence; Potency, µM (doses to about 36.5 µM), for inactives: at the highest dose activity change, negative = inhibition, actives largely listed as inhibitors; 330,000 compounds, 0.46% hits; AID 720580, 2013; calls by dose curve; tested in A549 cells; further: potency means the concentration at half of the fitted maximal effect; nearly all actives have a fitted effect of over 30% in size
HCMV inh – qHTS Assay for inhibitors of the human cytomegalovirus (HCMV). HFF cells, HCMV-luciferase reporter, 72 h; stronger effect = lower value. 410,000 compounds, 4.5% hits. activity change, negative = inhibition, % at 57.5 µM. AID 1259415, 2018; in the data active means activity change below about -60%; inconclusive means no clear call, values can overlap the other calls; inactive means above about -39%
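Screen run at 2 compound doses on HFFs infected with reporter HCMV, MOI 1 PFU/cell. Luciferase activity from cell lysates at 72 h post infection gave inhibition relative to buffer-only and Salinomycin wells.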
HCV inh – qHTS Assay for Inhibitors of Hepatitis C Virus (HCV) | Huh7.5.1 HCVcc-Cre infection, luciferase reporter, 44 h | Potency, µM (highest dose often 41.8 µM), without a hit: at the top dose activity change, negative = inhibition, actives largely listed as inhibitors | 340,000 compounds, 3.4% hits | AID 651820, 2012; active means well fitted inhibition curve with a large enough effect; inconclusive means small, poorly fitted or top-dose-only effect, or another doubt; inactive means no such curve, though single readings can be large or run the other way; further: potency means the concentration at half of the fitted maximal effect
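Infectious HCV cell culture screen: compound-treated cells (1,000/well, pre-plated 4 h) are infected with HCVcc-Cre at roughly 0.5 moi and grown 44 h. Infection is quantified by luciferase signal after 15 min substrate incubation at room temperature.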
Vaccinia mCherry – qHTS for Stage-Specific Inhibitors of Vaccinia Orthopoxvirus: mCherry Reporter Primary qHTS | Vaccinia virus mCherry reporter infection, fluorescence | Potency, µM (titrated, usually from 36.5 µM), without a hit: at the highest dose activity change, negative = inhibition, most hits filed as inhibitors | 310,000 compounds, 0.63% hits | AID 720579, 2013; calls by dose curve; tested in A549 cells; further: potency means the concentration at half of the fitted maximal effect; nearly all actives have a fitted effect of over 35% in size
The depositor's hits bear a star; [ ] = dose if it differs, or a comment. Rows were chosen to be rich in hits. Some 7.3% of all compounds tested hit in one or more screens of this group. On the % scale 0 is the no-effect control and ±100 the full control effect.

How did C[C@H]1COc2cc(N3CCOCC3)ccc2S(=O)(=O)N1 do in these assays?
HCMV inh: 9

Results for CN(C)c1ncc2nc(-c3cccs3)c(=O)n(C)c2n1 ?
FMDV antiviral: 27%

How did CCOC(=O)N1CCN(C(=O)c2ccc(CSc3ccc(Cl)cc3)cc2)CC1 do in these assays?
FMDV antiviral: 25µM*; VACV Venus inh: 4%; HCMV inh: -71*; HCV inh: inconclusive; Vaccinia mCherry: -18%

What do the screens show for `O=C(Nc1ccc(F)cc1)N1CCN(c2nc3ccccc3s2)CC1`?
FMDV antiviral: 28µM*; VACV Venus inh: inconclusive; HCMV inh: inconclusive; HCV inh: inconclusive

Results for Cc1cc2ncn(-c3ncnc4sc5c(c34)CCCC5)c2cc1C ?
FMDV antiviral: -13%; VACV Venus inh: -14%; HCMV inh: -34; HCV inh: 13%

Results for Cc1ccc(Cl)cc1N1CCN(S(C)(=O)=O)CC1 ?
VACV Venus inh: -15%; HCMV inh: inconclusive; HCV inh: 0%; Vaccinia mCherry: -4%

What do the screens show for `COc1cccc2sc(NN)nc12`?
FMDV antiviral: 33%; VACV Venus inh: -4%; HCMV inh: 29; HCV inh: -3%; Vaccinia mCherry: -15%

What do the screens show for `COc1cc(OC)c(OC)cc1CN1CCCC(c2nc(C)ncc2-c2ccc(F)cc2)C1` (configuration not stated)?
FMDV antiviral: -10%; VACV Venus inh: -14%; Vaccinia mCherry: -1%

What do the screens show for `CCOc1ccccc1CNC(=O)CCCn1nc(C)c2sc3ccccc3c2c1=O`?
FMDV antiviral: -20%; VACV Venus inh: -6%; HCMV inh: 1; Vaccinia mCherry: -15%

What do the screens show for `COC(=O)c1ccccc1NC(=O)c1sc(N)nc1C`?
FMDV antiviral: -8%; VACV Venus inh: 0%; HCMV inh: -101*; HCV inh: -14%

What do the screens show for `C/C(=N\OCc1cccc(C(=O)O)c1)c1ccc(Cl)cc1`?
FMDV antiviral: 10µM*; VACV Venus inh: -6%; HCMV inh: 74; HCV inh: 3%; Vaccinia mCherry: inactive

What do the screens show for `N=c1c(C(=O)NCC2CCCO2)cc2c(=O)n3ccccc3nc2n1Cc1ccccc1` (configuration not stated)?
FMDV antiviral: -12%; HCMV inh: 34; HCV inh: 7.1µM*

What do the screens show for `COc1ccc(-c2cc(C(C)=O)c(C)n2CCC(=O)Nc2ccc(C)c(Cl)c2)cc1`?
FMDV antiviral: -20%; VACV Venus inh: -12%; HCMV inh: active; Vaccinia mCherry: -12%

What do the screens show for `Cc1ccc(C(=O)NNc2c3ccccc3nc3ccccc23)cc1`?
FMDV antiviral: -27%; VACV Venus inh: inconclusive; HCMV inh: -18; HCV inh: 11µM*; Vaccinia mCherry: -18%

What do the screens show for `O=C(COc1ccc(Cl)cc1)N(c1ccc(Cl)cc1)C1CN2CCC1CC2` (configuration not stated)?
FMDV antiviral: 0%; VACV Venus inh: -27%; HCMV inh: -14; HCV inh: 25µM*; Vaccinia mCherry: -11%

What do the screens show for `Cc1csc2nc(-c3cccc(NC(=O)c4cccc(F)c4)c3)cn12`?
FMDV antiviral: -21%; VACV Venus inh: -16%; HCMV inh: -26; Vaccinia mCherry: inconclusive
